This passage reports binding signal results from article PMC7862700, “An all-to-all approach to the identification of sequence-specific readers for epigenetic DNA modifications on cytosine”.

Test in all cases: DAPPL (digital affinity profiling via proximity ligation, sequencing); 10 mM Tris-HCl pH 7.5, 50 mM NaCl, 1 mM DTT, 4% glycerol, room temperature, 30 min; GST-TFs on glutathione beads, 16-mer random dsDNA library, 0.1% formaldehyde crosslink after washing; high values mean tight binding
Common to all, as to conditions: protein: recombinant; tags: N-terminal GST; dsDNA, one strand shown

For one experiment, the target named is T1, ELK1 (Homo sapiens, UniProt P19419 1-428).
T1 sequence: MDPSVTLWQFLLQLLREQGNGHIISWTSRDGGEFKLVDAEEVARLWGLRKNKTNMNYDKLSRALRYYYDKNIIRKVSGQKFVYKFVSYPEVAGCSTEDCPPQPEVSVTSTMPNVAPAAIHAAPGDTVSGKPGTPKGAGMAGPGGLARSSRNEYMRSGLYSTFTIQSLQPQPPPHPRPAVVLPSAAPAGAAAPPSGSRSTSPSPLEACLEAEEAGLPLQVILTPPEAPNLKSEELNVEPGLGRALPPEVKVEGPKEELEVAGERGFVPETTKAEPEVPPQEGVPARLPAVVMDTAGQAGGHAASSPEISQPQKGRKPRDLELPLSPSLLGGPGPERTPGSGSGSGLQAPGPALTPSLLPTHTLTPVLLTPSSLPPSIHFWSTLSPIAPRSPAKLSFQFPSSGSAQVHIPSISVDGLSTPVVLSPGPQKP
Summed up: (§1)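 GST fusions of human transcription factors were expressed in yeast and captured with glutathione beads. Once given DNA barcodes and pooled alongside a tag-only sample, they were incubated for 30 min at room temperature with 200 nmole of a random double-stranded 16-mer DNA library in Tris/NaCl/DTT/glycerol buffer, then washed, crosslinked (0.1% formaldehyde), proximity-ligated, PCR-amplified and sequenced on an Illumina NextSeq500. The binding signal of each hexamer is its read frequency for a factor divided by its frequency for the tag-only sample.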

For a further experiment, the target named is T2, GABPA (Homo sapiens, UniProt Q06546 1-454).
T2 sequence: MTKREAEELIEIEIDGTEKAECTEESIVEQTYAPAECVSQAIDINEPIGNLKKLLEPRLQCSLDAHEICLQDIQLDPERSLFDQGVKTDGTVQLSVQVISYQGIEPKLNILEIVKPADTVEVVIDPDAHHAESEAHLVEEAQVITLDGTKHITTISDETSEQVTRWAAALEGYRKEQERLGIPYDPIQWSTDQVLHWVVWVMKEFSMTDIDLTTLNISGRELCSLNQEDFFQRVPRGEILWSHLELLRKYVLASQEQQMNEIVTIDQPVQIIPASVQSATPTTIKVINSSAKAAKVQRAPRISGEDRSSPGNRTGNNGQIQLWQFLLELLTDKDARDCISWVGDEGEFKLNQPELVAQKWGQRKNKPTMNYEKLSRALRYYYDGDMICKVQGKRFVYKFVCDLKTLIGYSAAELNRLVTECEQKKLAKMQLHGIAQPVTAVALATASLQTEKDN
The essentials: as §1

Another experiment concerns the target T3, ERG (Homo sapiens, UniProt P11308 1-479).
T3 sequence: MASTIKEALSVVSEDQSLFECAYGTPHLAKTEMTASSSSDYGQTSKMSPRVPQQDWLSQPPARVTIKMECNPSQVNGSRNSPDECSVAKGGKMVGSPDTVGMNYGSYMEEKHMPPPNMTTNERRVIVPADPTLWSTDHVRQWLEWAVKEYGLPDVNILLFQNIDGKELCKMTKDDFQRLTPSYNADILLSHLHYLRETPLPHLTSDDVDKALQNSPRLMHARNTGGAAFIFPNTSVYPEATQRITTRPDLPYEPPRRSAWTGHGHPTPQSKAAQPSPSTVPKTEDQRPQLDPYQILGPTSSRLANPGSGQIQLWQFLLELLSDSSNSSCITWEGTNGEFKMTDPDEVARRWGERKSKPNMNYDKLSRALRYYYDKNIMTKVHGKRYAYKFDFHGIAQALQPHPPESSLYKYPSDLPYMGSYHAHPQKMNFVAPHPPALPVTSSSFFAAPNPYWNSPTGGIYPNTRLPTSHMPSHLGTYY
Summed up: as §1

The next experiment deals with ELF1 (Homo sapiens, UniProt P32519 1-619). The essentials: as §1
In another experiment the target is T4, EHF (Homo sapiens, UniProt Q9NZC4 1-300).
T4 sequence: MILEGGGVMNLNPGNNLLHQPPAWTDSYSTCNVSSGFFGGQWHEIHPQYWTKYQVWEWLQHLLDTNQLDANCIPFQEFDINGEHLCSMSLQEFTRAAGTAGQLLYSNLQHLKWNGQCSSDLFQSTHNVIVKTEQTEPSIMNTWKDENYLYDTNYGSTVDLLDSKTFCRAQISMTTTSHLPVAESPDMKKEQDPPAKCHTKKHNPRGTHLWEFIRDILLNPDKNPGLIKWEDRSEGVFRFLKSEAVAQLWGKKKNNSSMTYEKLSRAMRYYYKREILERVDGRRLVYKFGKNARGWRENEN
Summed up:
as §1

The target of another experiment is SPIB (Homo sapiens, UniProt Q01892 1-262). The essentials:
as §1

The target of the next experiment is T5, FEV (Homo sapiens, UniProt Q99581 1-238).
T5 sequence: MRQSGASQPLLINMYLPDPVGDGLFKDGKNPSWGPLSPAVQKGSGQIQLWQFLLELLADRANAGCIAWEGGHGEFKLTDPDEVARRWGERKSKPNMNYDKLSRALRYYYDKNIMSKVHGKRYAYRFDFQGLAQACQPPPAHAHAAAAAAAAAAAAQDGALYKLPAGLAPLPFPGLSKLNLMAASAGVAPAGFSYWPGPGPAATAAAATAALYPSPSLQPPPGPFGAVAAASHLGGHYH
Summed up:
as §1

The next experiment has as its target ETV5 (Homo sapiens, UniProt P41161 1-510). The essentials: as §1
The target in another experiment is ELF4 (Homo sapiens, UniProt Q99607 1-663). The essentials: as §1
Another experiment has as its target T6, ETV2 (Homo sapiens, UniProt O00321 1-342).
T6 sequence: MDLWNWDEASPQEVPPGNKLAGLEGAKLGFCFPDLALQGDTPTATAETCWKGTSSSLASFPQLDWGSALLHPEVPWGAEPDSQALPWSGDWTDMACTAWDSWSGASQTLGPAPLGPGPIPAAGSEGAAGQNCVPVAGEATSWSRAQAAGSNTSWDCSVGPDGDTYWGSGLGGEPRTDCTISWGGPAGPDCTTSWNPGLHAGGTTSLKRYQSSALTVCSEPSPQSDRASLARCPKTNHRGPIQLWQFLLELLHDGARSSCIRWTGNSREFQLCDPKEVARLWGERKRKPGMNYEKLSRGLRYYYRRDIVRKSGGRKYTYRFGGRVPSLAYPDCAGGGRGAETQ
Summed up:
as §1

The next experiment has as its target T7, ETV3L (Homo sapiens, UniProt Q6ZN32 1-361).
T7 sequence: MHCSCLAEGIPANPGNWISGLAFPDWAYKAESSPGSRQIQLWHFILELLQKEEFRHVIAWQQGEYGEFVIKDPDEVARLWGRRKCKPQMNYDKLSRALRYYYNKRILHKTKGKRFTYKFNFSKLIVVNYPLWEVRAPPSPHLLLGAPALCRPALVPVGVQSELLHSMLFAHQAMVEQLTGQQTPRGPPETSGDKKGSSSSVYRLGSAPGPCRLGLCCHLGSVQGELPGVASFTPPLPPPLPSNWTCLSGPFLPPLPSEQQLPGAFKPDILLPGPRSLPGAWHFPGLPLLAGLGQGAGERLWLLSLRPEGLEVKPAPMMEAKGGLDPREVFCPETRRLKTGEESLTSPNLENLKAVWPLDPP
Summed up: as §1

For another experiment, the target named is T8, ETS2 (Homo sapiens, UniProt P15036 1-469).
T8 sequence: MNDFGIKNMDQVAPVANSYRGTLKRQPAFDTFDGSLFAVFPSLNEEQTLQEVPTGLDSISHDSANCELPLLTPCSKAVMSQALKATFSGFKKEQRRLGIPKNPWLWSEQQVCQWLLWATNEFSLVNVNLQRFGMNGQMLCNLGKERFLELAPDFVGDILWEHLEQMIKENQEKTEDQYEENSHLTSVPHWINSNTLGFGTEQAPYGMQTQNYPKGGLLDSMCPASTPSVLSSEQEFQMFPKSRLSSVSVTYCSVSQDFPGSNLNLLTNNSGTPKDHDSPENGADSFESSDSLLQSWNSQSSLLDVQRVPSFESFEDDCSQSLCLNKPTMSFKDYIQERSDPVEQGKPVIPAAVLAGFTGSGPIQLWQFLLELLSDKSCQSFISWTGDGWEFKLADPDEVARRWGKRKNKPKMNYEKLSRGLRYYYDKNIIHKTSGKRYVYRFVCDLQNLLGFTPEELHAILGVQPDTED
Summed up:
as §1

Another experiment has as its target T9, ETV3 (Homo sapiens, UniProt P41162-2 1-143).
T9 sequence: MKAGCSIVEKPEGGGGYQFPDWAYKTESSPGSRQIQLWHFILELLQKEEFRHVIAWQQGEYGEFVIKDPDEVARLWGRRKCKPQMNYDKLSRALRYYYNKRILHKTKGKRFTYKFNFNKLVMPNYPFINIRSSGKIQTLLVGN
The essentials:
as §1

The target of the next experiment is ETV6 (Homo sapiens, UniProt P41212 1-452). The essentials: as §1
Chain of ETV6 (P41212 whole entry): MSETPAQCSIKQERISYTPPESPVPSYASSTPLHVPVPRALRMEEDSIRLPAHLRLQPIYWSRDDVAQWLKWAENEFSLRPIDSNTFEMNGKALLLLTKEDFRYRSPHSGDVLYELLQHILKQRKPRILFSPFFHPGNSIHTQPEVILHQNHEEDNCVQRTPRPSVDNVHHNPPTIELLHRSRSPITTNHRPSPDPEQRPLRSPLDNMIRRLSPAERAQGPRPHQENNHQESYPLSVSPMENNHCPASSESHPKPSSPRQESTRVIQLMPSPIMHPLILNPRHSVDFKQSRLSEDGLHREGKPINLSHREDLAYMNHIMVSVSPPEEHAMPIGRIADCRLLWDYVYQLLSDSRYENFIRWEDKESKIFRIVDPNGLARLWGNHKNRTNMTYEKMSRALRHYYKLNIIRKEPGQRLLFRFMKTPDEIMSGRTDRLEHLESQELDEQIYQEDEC

Chain of ELF4 (Q99607 whole entry): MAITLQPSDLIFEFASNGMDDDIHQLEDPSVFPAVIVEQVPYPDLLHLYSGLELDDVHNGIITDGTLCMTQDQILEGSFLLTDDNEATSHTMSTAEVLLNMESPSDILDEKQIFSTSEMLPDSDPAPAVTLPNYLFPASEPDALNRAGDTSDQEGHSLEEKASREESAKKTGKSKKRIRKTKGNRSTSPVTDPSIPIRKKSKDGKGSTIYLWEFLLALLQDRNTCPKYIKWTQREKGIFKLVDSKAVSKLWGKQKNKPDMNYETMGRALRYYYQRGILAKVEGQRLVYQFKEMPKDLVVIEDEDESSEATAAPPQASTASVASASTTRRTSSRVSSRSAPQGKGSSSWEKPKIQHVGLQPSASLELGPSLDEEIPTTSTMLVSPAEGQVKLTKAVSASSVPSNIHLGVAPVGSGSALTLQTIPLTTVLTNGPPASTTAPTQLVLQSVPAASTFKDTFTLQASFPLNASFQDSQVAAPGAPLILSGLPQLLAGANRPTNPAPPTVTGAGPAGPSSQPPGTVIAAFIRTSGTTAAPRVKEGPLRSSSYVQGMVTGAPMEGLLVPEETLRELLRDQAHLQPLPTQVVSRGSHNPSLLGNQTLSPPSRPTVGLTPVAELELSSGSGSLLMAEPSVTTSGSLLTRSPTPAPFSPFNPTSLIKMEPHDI
Chain of SPIB (Q01892 whole entry): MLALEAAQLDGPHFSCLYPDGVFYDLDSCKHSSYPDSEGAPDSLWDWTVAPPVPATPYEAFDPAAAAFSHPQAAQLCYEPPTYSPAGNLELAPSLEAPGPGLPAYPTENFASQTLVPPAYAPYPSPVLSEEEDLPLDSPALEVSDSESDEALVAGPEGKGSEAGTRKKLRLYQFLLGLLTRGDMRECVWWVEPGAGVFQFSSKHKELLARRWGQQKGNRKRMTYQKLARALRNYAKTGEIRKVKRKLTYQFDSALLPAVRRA
Chain of ETV5 (P41161 whole entry): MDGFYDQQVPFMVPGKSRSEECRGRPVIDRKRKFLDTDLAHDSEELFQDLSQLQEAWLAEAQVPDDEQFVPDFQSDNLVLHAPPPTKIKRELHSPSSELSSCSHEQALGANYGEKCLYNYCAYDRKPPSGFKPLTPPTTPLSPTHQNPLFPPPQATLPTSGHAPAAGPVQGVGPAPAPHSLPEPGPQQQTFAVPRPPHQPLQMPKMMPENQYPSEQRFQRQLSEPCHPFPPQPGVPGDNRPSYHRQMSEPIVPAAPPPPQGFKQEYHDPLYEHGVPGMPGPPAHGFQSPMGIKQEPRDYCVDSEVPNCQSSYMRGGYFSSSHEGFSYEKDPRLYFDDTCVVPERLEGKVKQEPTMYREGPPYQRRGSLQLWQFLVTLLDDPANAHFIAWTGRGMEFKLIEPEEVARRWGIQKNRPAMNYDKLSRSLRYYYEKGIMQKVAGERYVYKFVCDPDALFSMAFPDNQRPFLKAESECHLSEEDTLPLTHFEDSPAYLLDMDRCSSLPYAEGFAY
Chain of ELF1 (P32519 whole entry): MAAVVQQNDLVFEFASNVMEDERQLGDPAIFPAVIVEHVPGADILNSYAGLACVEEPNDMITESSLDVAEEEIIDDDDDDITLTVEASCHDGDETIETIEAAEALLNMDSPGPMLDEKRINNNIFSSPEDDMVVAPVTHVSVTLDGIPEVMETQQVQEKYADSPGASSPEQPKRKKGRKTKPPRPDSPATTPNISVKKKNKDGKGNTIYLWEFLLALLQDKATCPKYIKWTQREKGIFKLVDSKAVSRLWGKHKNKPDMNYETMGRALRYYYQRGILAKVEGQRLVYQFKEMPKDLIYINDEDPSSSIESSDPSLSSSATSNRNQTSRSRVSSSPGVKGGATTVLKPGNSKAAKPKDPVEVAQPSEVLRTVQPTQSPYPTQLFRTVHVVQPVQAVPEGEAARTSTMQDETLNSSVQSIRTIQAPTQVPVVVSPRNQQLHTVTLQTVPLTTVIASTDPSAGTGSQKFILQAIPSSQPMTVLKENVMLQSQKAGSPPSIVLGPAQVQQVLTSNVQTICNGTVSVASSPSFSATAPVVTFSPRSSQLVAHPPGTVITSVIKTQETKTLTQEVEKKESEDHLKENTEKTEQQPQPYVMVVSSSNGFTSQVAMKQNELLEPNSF

On to AGGACC, for which the binding signal with ELK1 was 1.07 fold enrichment (6-mer frequency, TF over GST control); with GABPA, 1.07 fold enrichment (6-mer frequency, TF over GST control); in the experiment with ERG it was 1.09 fold enrichment (6-mer frequency, TF over GST control); with ELF1, 1.06 fold enrichment (6-mer frequency, TF over GST control); with EHF, 1.02 fold enrichment (6-mer frequency, TF over GST control); in the experiment with SPIB, 1.05 fold enrichment (6-mer frequency, TF over GST control). The binding signal in the experiment with FEV is 1.07 fold enrichment (6-mer frequency, TF over GST control); with ETV5, 1.04 fold enrichment (6-mer frequency, TF over GST control); with ELF4, 1.06 fold enrichment (6-mer frequency, TF over GST control); with ETV2, 1.18 fold enrichment (6-mer frequency, TF over GST control); with ETV3L, 1.07 fold enrichment (6-mer frequency, TF over GST control); with ETS2, 1.04 fold enrichment (6-mer frequency, TF over GST control). For the same sequence, the binding signal in the experiment with ETV3 was 1.03 fold enrichment (6-mer frequency, TF over GST control); in the experiment with ETV6, 1.02 fold enrichment (6-mer frequency, TF over GST control).
